# From the supplement of paper PMC6411743
# ± gives the standard deviation of the averaged measurements. Of roughly 6,200 targets only a part is listed; those with the largest changes were picked by preference.
# Key:
# Test in all cases: NP40-soluble protein abundance relative to vehicle (solubility fold change) (ratio); higher = more soluble protein in presence of AMP-PNP
# A0A087WXD1|Q96T83 = molecular target: T1, A0A087WXD1|Q96T83 (UniProt Q96T83)
# T1 sequence (whole entry): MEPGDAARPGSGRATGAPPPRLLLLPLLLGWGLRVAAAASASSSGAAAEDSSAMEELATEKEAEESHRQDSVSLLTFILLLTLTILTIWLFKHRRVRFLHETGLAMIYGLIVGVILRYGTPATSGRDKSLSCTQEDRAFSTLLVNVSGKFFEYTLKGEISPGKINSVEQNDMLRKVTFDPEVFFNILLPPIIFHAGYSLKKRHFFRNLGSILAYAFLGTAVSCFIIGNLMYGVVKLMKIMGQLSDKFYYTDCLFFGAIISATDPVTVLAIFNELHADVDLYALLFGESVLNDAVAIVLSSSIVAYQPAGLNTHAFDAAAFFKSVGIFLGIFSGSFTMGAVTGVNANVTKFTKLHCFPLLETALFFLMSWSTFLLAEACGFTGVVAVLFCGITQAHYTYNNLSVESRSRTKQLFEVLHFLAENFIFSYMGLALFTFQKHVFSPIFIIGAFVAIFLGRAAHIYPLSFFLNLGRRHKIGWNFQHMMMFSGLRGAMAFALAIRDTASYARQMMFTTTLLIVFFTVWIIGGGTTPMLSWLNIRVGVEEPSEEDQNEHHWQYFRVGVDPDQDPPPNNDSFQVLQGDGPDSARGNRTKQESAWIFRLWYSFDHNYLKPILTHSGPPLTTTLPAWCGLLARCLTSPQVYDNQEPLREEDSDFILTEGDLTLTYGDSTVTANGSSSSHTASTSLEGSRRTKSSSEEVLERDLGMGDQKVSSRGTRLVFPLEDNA
# In short: (§1)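 Eight concentrations, 0.1 to 10 mM, were tested on Jurkat crude lysate for 10 min at room temperature and then 3 min at 37 °C, in three independent experiments. The lysate was solubilised with 0.8% NP40 and benzonase, ultracentrifuged, and the supernatant TMT-labelled for LC-MS/MS. Each value is the fold change against the detergent-processed vehicle in its own replicate, from vsn-normalised intensities.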
# [1] = molecular target: A0A087WY00|F8W6H6|Q9Y4I1|Q9Y4I1-2|G3V394|Q9Y4I1-3 (UniProt Q9Y4I1)
# Chain of A0A087WY00|F8W6H6|Q9Y4I1|Q9Y4I1-2|G3V394|Q9Y4I1-3 (Q9Y4I1 whole entry, one chain of several): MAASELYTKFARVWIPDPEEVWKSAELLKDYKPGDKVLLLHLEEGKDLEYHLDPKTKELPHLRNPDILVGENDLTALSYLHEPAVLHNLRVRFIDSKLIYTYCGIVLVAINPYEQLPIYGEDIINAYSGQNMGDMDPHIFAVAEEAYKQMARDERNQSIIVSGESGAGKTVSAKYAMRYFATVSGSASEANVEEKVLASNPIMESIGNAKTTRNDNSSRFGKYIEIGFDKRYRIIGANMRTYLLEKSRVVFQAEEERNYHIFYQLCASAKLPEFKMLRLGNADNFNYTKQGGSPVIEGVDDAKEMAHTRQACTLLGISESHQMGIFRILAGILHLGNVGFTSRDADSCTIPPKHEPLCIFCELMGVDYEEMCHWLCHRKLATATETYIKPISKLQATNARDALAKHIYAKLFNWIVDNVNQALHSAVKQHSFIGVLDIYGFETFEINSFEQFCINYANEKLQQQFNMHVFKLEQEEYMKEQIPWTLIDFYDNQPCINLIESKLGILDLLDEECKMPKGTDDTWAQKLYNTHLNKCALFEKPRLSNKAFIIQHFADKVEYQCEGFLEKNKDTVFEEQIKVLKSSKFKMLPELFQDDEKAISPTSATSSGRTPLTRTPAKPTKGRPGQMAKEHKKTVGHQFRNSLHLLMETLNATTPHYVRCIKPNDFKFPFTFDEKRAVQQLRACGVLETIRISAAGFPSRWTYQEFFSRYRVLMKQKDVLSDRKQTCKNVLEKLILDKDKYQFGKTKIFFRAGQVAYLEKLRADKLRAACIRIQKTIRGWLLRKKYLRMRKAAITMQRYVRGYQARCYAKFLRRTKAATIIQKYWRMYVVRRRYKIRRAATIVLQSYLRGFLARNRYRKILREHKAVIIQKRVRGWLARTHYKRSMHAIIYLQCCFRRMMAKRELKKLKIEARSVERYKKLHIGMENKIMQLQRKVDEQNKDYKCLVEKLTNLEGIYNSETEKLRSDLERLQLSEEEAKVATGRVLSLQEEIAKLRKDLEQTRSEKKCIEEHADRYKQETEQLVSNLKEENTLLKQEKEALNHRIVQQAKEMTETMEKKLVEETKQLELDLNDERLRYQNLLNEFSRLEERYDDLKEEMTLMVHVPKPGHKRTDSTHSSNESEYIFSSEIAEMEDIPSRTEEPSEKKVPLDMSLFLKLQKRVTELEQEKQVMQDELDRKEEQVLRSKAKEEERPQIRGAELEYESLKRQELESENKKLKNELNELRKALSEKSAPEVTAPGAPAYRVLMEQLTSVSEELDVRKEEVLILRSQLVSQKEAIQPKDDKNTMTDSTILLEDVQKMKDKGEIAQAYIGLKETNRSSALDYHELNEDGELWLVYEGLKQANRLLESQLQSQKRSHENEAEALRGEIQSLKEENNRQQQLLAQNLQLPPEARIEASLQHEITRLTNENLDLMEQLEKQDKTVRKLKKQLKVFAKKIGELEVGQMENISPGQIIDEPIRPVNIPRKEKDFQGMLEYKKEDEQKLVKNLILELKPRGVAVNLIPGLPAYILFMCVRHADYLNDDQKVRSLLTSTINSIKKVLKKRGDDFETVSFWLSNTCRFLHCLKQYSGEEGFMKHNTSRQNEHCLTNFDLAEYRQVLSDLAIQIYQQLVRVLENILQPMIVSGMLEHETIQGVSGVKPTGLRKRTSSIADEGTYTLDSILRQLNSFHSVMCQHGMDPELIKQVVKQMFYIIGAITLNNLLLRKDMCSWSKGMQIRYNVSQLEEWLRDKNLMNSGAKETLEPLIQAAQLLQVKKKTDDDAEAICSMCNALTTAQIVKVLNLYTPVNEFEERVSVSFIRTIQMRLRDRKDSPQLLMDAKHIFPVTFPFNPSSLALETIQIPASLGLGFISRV
# In short: as §1
# A0A087WYG2|E9PFH7|Q9UPT6 = molecular target: T2, A0A087WYG2|E9PFH7|Q9UPT6 (UniProt Q9UPT6)
# T2 sequence (whole entry): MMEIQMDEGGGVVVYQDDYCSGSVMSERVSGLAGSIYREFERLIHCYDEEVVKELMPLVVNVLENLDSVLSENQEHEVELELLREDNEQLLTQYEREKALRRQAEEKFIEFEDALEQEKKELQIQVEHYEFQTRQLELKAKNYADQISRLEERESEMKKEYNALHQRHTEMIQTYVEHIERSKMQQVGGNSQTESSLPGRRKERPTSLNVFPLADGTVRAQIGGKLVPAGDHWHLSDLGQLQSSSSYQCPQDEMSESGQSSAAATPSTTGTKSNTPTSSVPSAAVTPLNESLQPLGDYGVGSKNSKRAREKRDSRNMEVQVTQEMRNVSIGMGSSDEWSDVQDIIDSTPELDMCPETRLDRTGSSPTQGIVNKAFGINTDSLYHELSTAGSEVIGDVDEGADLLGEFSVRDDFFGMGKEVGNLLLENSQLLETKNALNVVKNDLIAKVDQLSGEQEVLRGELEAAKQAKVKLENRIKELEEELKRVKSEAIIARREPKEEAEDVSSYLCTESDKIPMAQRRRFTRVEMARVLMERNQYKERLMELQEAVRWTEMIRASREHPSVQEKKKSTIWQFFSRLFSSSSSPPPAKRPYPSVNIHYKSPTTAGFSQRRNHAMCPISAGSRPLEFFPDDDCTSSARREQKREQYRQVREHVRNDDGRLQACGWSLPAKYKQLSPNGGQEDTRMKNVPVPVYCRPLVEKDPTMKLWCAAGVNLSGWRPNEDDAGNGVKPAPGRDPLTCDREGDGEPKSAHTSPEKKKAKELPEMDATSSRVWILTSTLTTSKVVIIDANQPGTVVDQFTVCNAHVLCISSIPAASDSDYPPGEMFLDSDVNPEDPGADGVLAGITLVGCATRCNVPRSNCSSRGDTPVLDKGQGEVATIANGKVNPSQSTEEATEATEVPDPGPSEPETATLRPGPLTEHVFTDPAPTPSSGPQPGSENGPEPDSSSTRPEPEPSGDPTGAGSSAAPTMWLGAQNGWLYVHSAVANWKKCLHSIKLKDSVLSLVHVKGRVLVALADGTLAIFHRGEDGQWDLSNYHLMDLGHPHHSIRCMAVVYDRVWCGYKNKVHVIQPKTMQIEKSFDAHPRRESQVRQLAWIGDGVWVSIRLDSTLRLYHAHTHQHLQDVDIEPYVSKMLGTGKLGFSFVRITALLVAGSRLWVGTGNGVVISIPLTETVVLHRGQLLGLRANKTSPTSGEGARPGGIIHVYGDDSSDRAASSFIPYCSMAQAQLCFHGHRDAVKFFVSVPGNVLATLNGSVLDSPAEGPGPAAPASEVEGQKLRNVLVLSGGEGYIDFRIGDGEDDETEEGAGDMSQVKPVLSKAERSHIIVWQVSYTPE
# In short: as §1
# A0A087WYN9|Q7Z478 = molecular target: T3, A0A087WYN9|Q7Z478 (UniProt Q7Z478)
# T3 sequence (whole entry): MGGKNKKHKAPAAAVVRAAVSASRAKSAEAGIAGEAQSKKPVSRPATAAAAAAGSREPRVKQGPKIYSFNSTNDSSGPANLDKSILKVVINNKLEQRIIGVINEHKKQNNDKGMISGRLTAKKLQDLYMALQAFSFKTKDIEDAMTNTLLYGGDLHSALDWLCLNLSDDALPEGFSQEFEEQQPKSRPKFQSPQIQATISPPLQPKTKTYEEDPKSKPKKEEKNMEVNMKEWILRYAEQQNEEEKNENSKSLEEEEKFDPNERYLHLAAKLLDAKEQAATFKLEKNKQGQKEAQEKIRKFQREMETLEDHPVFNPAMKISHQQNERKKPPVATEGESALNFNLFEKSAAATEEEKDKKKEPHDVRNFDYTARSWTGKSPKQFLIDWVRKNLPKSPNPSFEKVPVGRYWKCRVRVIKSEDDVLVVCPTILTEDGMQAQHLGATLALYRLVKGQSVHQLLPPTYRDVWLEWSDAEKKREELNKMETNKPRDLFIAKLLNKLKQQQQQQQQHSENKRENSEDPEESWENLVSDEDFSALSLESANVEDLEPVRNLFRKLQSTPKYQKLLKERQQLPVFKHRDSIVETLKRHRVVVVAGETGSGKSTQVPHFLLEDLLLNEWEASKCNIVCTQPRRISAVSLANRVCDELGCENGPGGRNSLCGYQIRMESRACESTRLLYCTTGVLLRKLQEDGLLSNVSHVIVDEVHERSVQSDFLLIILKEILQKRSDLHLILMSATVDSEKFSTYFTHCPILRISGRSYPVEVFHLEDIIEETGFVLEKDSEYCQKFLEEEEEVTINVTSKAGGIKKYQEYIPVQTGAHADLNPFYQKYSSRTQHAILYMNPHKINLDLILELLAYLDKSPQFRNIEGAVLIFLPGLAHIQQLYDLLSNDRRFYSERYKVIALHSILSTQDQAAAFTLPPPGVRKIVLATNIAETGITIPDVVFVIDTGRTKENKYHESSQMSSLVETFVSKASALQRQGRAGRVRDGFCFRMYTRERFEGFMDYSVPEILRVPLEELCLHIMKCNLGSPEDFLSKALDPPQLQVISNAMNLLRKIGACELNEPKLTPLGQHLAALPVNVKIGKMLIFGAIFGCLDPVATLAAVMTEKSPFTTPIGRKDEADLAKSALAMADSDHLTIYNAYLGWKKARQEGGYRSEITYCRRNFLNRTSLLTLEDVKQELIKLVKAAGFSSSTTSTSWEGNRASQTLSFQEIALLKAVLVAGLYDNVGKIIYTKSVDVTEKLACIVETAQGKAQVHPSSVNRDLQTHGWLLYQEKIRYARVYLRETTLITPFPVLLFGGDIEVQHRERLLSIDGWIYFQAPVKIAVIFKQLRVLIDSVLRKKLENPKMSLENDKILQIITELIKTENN
# In short: as §1
# A0A087WZ62 = tested on: A0A087WZ62
# In short: as §1
compound,measurement,setting,value
Nc1ncnc2c1ncn2[C@@H]1O[C@H](COP(=O)(O)OP(=O)(O)NP(=O)(O)O)[C@@H](O)[C@H]1O [adenylyl imidodiphosphate],NP40-soluble protein abundance,A0A087WXD1|Q96T83; concentration: 1mM,0.971 ± 0.05
same,NP40-soluble protein abundance,A0A087WXD1|Q96T83; concentration: 2mM,0.973 ± 0.015
same,NP40-soluble protein abundance,A0A087WXD1|Q96T83; concentration: 4mM,0.958 ± 0.033
same,NP40-soluble protein abundance,A0A087WXD1|Q96T83; concentration: 6mM,0.948 ± 0.038
same,NP40-soluble protein abundance,A0A087WXD1|Q96T83; concentration: 8mM,0.935 ± 0.027
same,NP40-soluble protein abundance,A0A087WXD1|Q96T83; concentration: 10mM,0.9324 ± 0.0081
same,NP40-soluble protein abundance,[1]; concentration: 1mM,1.9 ± 0.27
same,NP40-soluble protein abundance,[1]; concentration: 2mM,1.97 ± 0.29
same,NP40-soluble protein abundance,[1]; concentration: 4mM,2.07 ± 0.28
same,NP40-soluble protein abundance,[1]; concentration: 6mM,2 ± 0.31
same,NP40-soluble protein abundance,[1]; concentration: 8mM,1.96 ± 0.29
same,NP40-soluble protein abundance,[1]; concentration: 10mM,2.01 ± 0.24
same,NP40-soluble protein abundance,A0A087WYG2|E9PFH7|Q9UPT6; concentration: 1mM,1.01 ± 0.034
same,NP40-soluble protein abundance,A0A087WYG2|E9PFH7|Q9UPT6; concentration: 2mM,1.03 ± 0.025
same,NP40-soluble protein abundance,A0A087WYG2|E9PFH7|Q9UPT6; concentration: 4mM,1.03 ± 0.025
same,NP40-soluble protein abundance,A0A087WYG2|E9PFH7|Q9UPT6; concentration: 6mM,0.988 ± 0.026
same,NP40-soluble protein abundance,A0A087WYG2|E9PFH7|Q9UPT6; concentration: 8mM,0.981 ± 0.022
same,NP40-soluble protein abundance,A0A087WYG2|E9PFH7|Q9UPT6; concentration: 10mM,1 ± 0.023
same,NP40-soluble protein abundance,A0A087WYN9|Q7Z478; concentration: 1mM,1.31 ± 0.067
same,NP40-soluble protein abundance,A0A087WYN9|Q7Z478; concentration: 2mM,1.49 ± 0.079
same,NP40-soluble protein abundance,A0A087WYN9|Q7Z478; concentration: 4mM,1.73 ± 0.18
same,NP40-soluble protein abundance,A0A087WYN9|Q7Z478; concentration: 6mM,1.9 ± 0.22
same,NP40-soluble protein abundance,A0A087WYN9|Q7Z478; concentration: 8mM,2.01 ± 0.24
same,NP40-soluble protein abundance,A0A087WYN9|Q7Z478; concentration: 10mM,2.1 ± 0.29
same,NP40-soluble protein abundance,A0A087WZ62; concentration: 1mM,0.976 ± 0.026
same,NP40-soluble protein abundance,A0A087WZ62; concentration: 2mM,0.963 ± 0.027
same,NP40-soluble protein abundance,A0A087WZ62; concentration: 4mM,0.931 ± 0.022
